Assay results reported in the supplement of paper PMC7726561.

What follows are sequences tested against HLA-C*04:01 (assay: thermal melting temperature (Tm) of peptide-HLA complex; higher = more thermostable pHLA complex). Conditions: C1R-A*02:01.
Procedure: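 Endogenous HLA-C*04:01 ligands were detected in the thermostability assays of both the C1R-A*02:01 and C1R-B*07:02 lines. Lysates were heated 10 min at 37-73 °C and pHLA immunoprecipitated with W6/32. Peptides were quantified by DIA-MS and Tm was taken from a logistic sigmoid fit.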
In the case of HFDLSVIEL, the thermal melting temperature is reported as 57.1 °C.
Work on VFDKTLAEL yielded a thermal melting temperature of 58.9 °C.
With DFDMTLSRF the thermal melting temperature was 52.8 °C.
Work on RFEDSPSYV yielded a thermal melting temperature of 54.4 °C.
FFDTNTSVL was tested, and the thermal melting temperature was 55.5 °C.
FLPEAPAEL was tested, and the thermal melting temperature was 54.1 °C.
With FFEEFGKL the thermal melting temperature was 44.3 °C.
Sequence TFDLTVVSY has a thermal melting temperature of 53.5 °C.
For LFDDKAVEI, the thermal melting temperature was 57.2 °C.
In the case of QYDEAVAQF, the thermal melting temperature is reported as 56.7 °C.
With VFDEAIRAVL the thermal melting temperature was 60.2 °C.
Work on VFDTAIAHL yielded a thermal melting temperature of 59 °C.
GGSFDVADRMF gave a thermal melting temperature of 53.1 °C.
With MPDDLLTTL the thermal melting temperature was 53.1 °C.
With SFDAHLTEL the thermal melting temperature was 53 °C.
SFEEKPVYI showed a thermal melting temperature of 56.8 °C.
Work on FFDSQGQVLL yielded a thermal melting temperature of 51 °C.
FFDPSLLHL gave a thermal melting temperature of 55.4 °C.
AFDASRTSF showed a thermal melting temperature of 52.4 °C.
Sequence FYEPQKGSIYL has a thermal melting temperature of 60.5 °C.
In the case of TFDVSPKAV, the thermal melting temperature is reported as 41.9 °C.
In the case of IYDEVVKL, the thermal melting temperature is reported as 54.3 °C.
Work on TYDYAKTIL yielded a thermal melting temperature of 49 °C.
For IYDEAISSF, the thermal melting temperature was 58.9 °C.
Sequence FLDLTEQEF has a thermal melting temperature of 59.8 °C.
VLDDKDYFL was tested, and the thermal melting temperature was 57 °C.
With SFDEIHQLF the thermal melting temperature was 47.8 °C.
For NYDEHISNF, the thermal melting temperature was 44.8 °C.
For SWDIVVQRV, the thermal melting temperature was 46.9 °C.
VFDVTAPNTF was tested, and the thermal melting temperature was 56.1 °C.
Work on VYDPSLKTLL yielded a thermal melting temperature of 52.3 °C.
For NFDDIKNGL, the thermal melting temperature was 52.1 °C.
For SYDLANRDF, the thermal melting temperature was 58.3 °C.
YFDDLKGEM showed a thermal melting temperature of 57.9 °C.
Work on YFPELIANF yielded a thermal melting temperature of 45.6 °C.
With SFDETVTHF the thermal melting temperature was 58.6 °C.
VFDPIGHF gave a thermal melting temperature of 59.3 °C.
AFDLSQVLF was tested, and the thermal melting temperature was 56.1 °C.
In the case of TFDVSILTI, the thermal melting temperature is reported as 44.9 °C.
FWDGKIVLV was tested, and the thermal melting temperature was 62.5 °C.
In the case of LYDEAIRHF, the thermal melting temperature is reported as 56.5 °C.
IFDQSGTYL was tested, and the thermal melting temperature was 53.4 °C.
With NFDNILNSF the thermal melting temperature was 56.8 °C.
Sequence IFDRVLTEL has a thermal melting temperature of 51.3 °C.
Sequence IFDGNVAHI has a thermal melting temperature of 59.7 °C.
Sequence RFDESMQVF has a thermal melting temperature of 55.9 °C.
LYDLVTEKM gave a thermal melting temperature of 56.2 °C.

Same assay, conditions: C1R-B*07:02
HFDLSVIEL was tested, and the thermal melting temperature was 60.5 °C.
With VFDKTLAEL the thermal melting temperature was 59.1 °C.
DFDMTLSRF showed a thermal melting temperature of 54.5 °C.
RFEDSPSYV gave a thermal melting temperature of 52.3 °C.
With FFDTNTSVL the thermal melting temperature was 59.4 °C.
FLPEAPAEL showed a thermal melting temperature of 55.9 °C.
In the case of FFEEFGKL, the thermal melting temperature is reported as 46.5 °C.
In the case of TFDLTVVSY, the thermal melting temperature is reported as 61.8 °C.
Work on LFDDKAVEI yielded a thermal melting temperature of 57.2 °C.
With QYDEAVAQF the thermal melting temperature was 59.2 °C.
Sequence VFDEAIRAVL has a thermal melting temperature of 58.8 °C.
Work on VFDTAIAHL yielded a thermal melting temperature of 58.7 °C.
GGSFDVADRMF showed a thermal melting temperature of 53.2 °C.
MPDDLLTTL gave a thermal melting temperature of 63.4 °C.
Work on SFDAHLTEL yielded a thermal melting temperature of 52.9 °C.
With SFEEKPVYI the thermal melting temperature was 55.5 °C.
In the case of FFDSQGQVLL, the thermal melting temperature is reported as 53.6 °C.
Sequence FFDPSLLHL has a thermal melting temperature of 55.8 °C.
Work on AFDASRTSF yielded a thermal melting temperature of 52.8 °C.
FYEPQKGSIYL gave a thermal melting temperature of 62.1 °C.
Sequence TFDVSPKAV has a thermal melting temperature of 48.1 °C.
Sequence IYDEVVKL has a thermal melting temperature of 51.6 °C.
In the case of TYDYAKTIL, the thermal melting temperature is reported as 46.9 °C.
For IYDEAISSF, the thermal melting temperature was 62.7 °C.
For FLDLTEQEF, the thermal melting temperature was 60.6 °C.
Sequence VLDDKDYFL has a thermal melting temperature of 42.4 °C.
SFDEIHQLF gave a thermal melting temperature of 52 °C.
For NYDEHISNF, the thermal melting temperature was 48.9 °C.
For SWDIVVQRV, the thermal melting temperature was 49 °C.
VFDVTAPNTF was tested, and the thermal melting temperature was 61.1 °C.
VYDPSLKTLL gave a thermal melting temperature of 52.4 °C.
NFDDIKNGL was tested, and the thermal melting temperature was 50.4 °C.
In the case of SYDLANRDF, the thermal melting temperature is reported as 57.8 °C.
YFDDLKGEM was tested, and the thermal melting temperature was 59.4 °C.
In the case of YFPELIANF, the thermal melting temperature is reported as 45.3 °C.
With SFDETVTHF the thermal melting temperature was 59.8 °C.
Work on VFDPIGHF yielded a thermal melting temperature of 58.8 °C.
AFDLSQVLF gave a thermal melting temperature of 56.5 °C.
TFDVSILTI was tested, and the thermal melting temperature was 47.2 °C.
FWDGKIVLV gave a thermal melting temperature of 60.7 °C.
In the case of LYDEAIRHF, the thermal melting temperature is reported as 60 °C.
Sequence IFDQSGTYL has a thermal melting temperature of 56.4 °C.
NFDNILNSF was tested, and the thermal melting temperature was 58.7 °C.
IFDRVLTEL gave a thermal melting temperature of 54.7 °C.
IFDGNVAHI showed a thermal melting temperature of 59 °C.
With RFDESMQVF the thermal melting temperature was 58.5 °C.
LYDLVTEKM showed a thermal melting temperature of 60.7 °C.
